# Bioassay records as filed in PubChem BioAssay.
# An excerpt weighted towards active compounds, which were near 4.1% of everything screened.
# KLF5 inhibitor: kruppel-like factor 5 inhibition. inhibition, % at 5 µM. DLD-1 KLF5 promoter-luciferase reporter, luminescence. hit rate 0.23% among 290,000;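 active = inhibition above a per-plate limit of that plate's mean compound inhibition plus 3 SD, cut at about 60% in these data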;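 also: 0% = DMSO wells and 100% = LY294002 at 200 µM; higher means less KLF5 promoter-driven luciferase light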
# aSyn UTR inh: 5' untranslated region of α-synuclein, MLPCN primary screen; hit rate 0.82% among 300,000; AID 1813; alpha-synuclein 5'UTR reporter, inhibitor activity; inhibition, % (tested at 7.5 µM); in the data active = inhibition above about 60%;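 also: H4 neuroglioblastoma cells stably carrying SNCA 5'UTR luciferase fusion; 0% = DMSO wells and 100% = positive control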
# Gli-Sufu antag: Gli-Sufu pathway antagonism. Sufu-KO-LIGHT fibroblasts, Gli luciferase reporter luminescence. hit rate 0.74% among 340,000. inhibition, % at 5 µM;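 active = inhibition above about 55%, limit read from the data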;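 also: 0% = DMSO-treated cells and 100% = wells with medium but no cells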
# 697 NFkB inh: lowers PMA/ionomycin-induced NF-kB signal in 697 B cells. hit rate 0.33% among 330,000. AID 435022. 697 B-cell NF-kB luciferase reporter, 16 h. inhibition, % at 4 µM; in the data active = inhibition above about 35%
# Mdm2-MdmX inh: human Mdm2/MdmX binding inhibition | O15151+Q00987 | SaOS-2 split-luciferase Mdm2/MdmX complementation, luminescence | inhibition, % at 8 µM | hit rate 3% among 330,000 | AID 485346;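 active = inhibition of at least 50% at 8 µM in the primary screen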
# Target sequence (O15151 whole entry, looked up): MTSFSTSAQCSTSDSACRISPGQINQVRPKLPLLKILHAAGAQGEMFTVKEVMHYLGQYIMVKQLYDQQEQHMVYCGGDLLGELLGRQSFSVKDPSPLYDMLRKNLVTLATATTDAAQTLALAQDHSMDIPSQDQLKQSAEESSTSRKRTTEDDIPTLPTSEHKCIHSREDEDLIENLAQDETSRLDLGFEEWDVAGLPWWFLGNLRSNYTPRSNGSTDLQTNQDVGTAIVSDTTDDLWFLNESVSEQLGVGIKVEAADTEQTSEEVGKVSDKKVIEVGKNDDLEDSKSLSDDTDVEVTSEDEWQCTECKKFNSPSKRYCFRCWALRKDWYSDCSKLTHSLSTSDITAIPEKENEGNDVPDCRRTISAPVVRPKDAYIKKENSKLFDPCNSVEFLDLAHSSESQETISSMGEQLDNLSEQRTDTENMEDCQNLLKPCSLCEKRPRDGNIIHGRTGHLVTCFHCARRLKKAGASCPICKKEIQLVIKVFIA
# Target sequence (Q00987 whole entry, looked up): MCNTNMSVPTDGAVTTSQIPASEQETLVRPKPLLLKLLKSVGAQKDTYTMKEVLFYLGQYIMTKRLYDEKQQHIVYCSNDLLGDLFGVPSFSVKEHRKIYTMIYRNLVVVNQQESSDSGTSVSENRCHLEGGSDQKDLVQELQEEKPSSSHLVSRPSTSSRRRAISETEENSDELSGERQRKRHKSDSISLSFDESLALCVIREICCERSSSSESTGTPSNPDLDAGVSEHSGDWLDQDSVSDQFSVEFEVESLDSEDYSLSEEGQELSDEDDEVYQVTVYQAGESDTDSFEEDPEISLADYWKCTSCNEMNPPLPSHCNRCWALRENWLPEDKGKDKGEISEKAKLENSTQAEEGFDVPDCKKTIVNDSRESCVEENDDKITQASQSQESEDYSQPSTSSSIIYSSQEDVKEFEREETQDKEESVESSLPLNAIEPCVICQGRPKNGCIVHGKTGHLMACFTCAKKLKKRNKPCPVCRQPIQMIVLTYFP
# Jurkat NFkB inh: lowers PMA/ionomycin-induced NF-kB signal in Jurkat cells | inhibition, % at 4 µM | hit rate 0.53% among 330,000 | AID 435003 | PMA/ionomycin-induced NF-kB luciferase reporter, luminescence; in the data active = inhibition above about 50%
# Gli-Sufu confirm: confirmation of Gli-SUFU pathway antagonists. shares compounds with Gli-Sufu antag. Sufu-KO-LIGHT cells, Gli luciferase reporter, luminescence. inhibition, % at 5 µM. hit rate 40% among 2,500;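 active = mean inhibition at 5 µM reaching about 45%, limit read from the data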;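 also: plate controls were DMSO-treated cells for no effect and wells lacking cells for full effect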
# SufuKO cytotox: cytotoxicity counter-screen for Gli-SUFU antagonists. hit rate 32% among 2,500. Sufu-KO-LIGHT cells cytotoxicity, ATP luminescence. AID 651994. cytotoxicity, % at 5 µM. shares compounds with Gli-Sufu antag;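 active = mean cytotoxicity at 5 µM above about 25%, limit read from the data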;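 also: cells exposed to compound overnight for roughly 16 to 18 hours; plate controls were DMSO wells with cells for no effect and medium without cells for full effect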
# Wnt3a counter: counter-screen for Gli-SUFU antagonists: Wnt3a reporter inhibition | shares compounds with Gli-Sufu antag | Wnt-LIGHT cells, Wnt3a-driven luciferase reporter, luminescence | inhibition, % at 6.25 µM | hit rate 20% among 2,500 | AID 651995;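 active = mean inhibition above about 25%, limit read from the data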
# Active calls of the source: *; . = no result given.
SMILES,KLF5 inhibitor,aSyn UTR inh,Gli-Sufu antag,697 NFkB inh,Mdm2-MdmX inh,Jurkat NFkB inh,Gli-Sufu confirm,SufuKO cytotox,Wnt3a counter
CC(=O)N1c2ccc(S(=O)(=O)N3CCC(C(=O)N4CCN(c5ccc(Cl)cc5)CC4)CC3)cc2CC1C (centres undefined),-9.7,2.4,75.7*,7.4,34.0,30.1,73.8*,35.1*,-7.3
Cc1cc(N2CCCCCC2)nc(-c2ccccc2O)n1,-42.5,5.3,84.8*,-0.8,30.9,1.4,20.3,15.2,-16.2
O=C(NCCOC(=O)c1ccccc1)c1ccccc1,.,.,0.0,5.4,12.1,-3.8,.,.,.
CC(=O)Nc1cccc(NC(=O)CCn2cnc3cc(C)c(C)cc32)c1,-27.5,12.2,58.1*,2.2,-3.9,2.1,10.6,6.4,-56.6
CCOC(=O)C1(Cc2cccc(OC)c2)CCN(C/C=C/c2ccc(OC)cc2)CC1,-4.0,-12.2,53.3,-10.3,7.3,7.9,37.6,28.5*,-38.1
CC(=O)c1ccc(NC(=O)CC23CC4CC(C2)CC(n2nnc(C)n2)(C4)C3)cc1,-18.7,-5.7,2.7,24.0,-7.2,-1.9,.,.,.
Cc1c(C(=O)OCC(=O)N2CC(=O)Nc3ccccc32)oc2ccccc12,-35.1,-12.2,94.4*,-2.8,-8.7,-11.3,11.8,13.7,-34.8
COc1ccc(C(=O)c2c(-c3cccc(C)c3)oc3ccc(N4CCOCC4)cc23)cn1,-21.2,5.3,-29.3,-37.0,17.8,-18.0,.,.,.
O=C(c1ccc(Cl)cc1)N1CCN(c2ccnc3cc(Cl)ccc23)CC1,-34.4,10.5,66.7*,.,.,.,68.6*,18.4,4.3
O=C(Cc1c(F)cccc1Cl)OCC(=O)c1ccc[nH]1,.,.,56.3*,13.6,-31.2,5.1,13.3,7.0,-10.0
Cc1cccc(N2C(=O)CC(N3CCN(c4ccccn4)CC3)C2=O)c1 (centres undefined),-5.1,-25.7,-4.6,-10.3,-23.9,3.5,.,.,.
O=C(O)c1cc2c([nH]c1=O)CCCC2,-64.4,-2.4,-9.7,-14.0,-10.9,-9.3,.,.,.
Cc1csc2ncnc(NCCc3ccccn3)c12,-26.6,2.9,67.2*,-3.6,0.7,20.4,57.4*,28.8*,26.8*
COc1cccc(COc2cc3ccccc3nc2C)c1,35.7,-95.8,52.7,9.2,-8.7,32.3,58.4*,30.5*,15.2
O=c1oc(-c2cccnc2)nc2ccccc12,-20.1,5.7,4.7,-10.4,-4.0,-1.3,.,.,.
COc1ccc(C(CNC(=O)c2[nH]c(C)c(C(C)=O)c2C)N2CCOCC2)cc1 (centres undefined),.,.,2.9,1.9,2.7,-17.6,.,.,.
COc1ccc(NC(=S)N2CCC(Cc3ccccc3)CC2)cc1,-10.3,.,61.8*,20.9,19.0,-5.9,44.7,10.3,13.1
CCOc1ccc(CN(C)c2ccc(S(=O)(=O)N3CCN(C)CC3)cc2[N+](=O)[O-])cc1OC,.,.,59.4*,-37.2,-11.0,-3.9,25.4,9.1,5.2
CCCCN1C(=O)/C(=C/C=C2\Oc3ccccc3N2CC)SC1=S,-35.2,5.9,6.5,.,.,.,.,.,.
CCCCOC(=O)C[N+](C)(C)CCOC1CC2CCC1(C)C2(C)C (centres undefined),-13.8,-0.1,69.0*,-15.1,12.4,2.7,71.9*,37.4*,2.4
COc1ccc(CNC(=O)CSc2nnc(-c3ccc(NC(C)=O)cc3)n2C)cc1,-6.6,-22.0,3.2,14.3,20.2,11.9,.,.,.
CN(Cc1ccc(OC(F)F)cc1)C(=O)c1cccc(S(=O)(=O)N2CCN(Cc3ccccc3)CC2)c1,.,.,58.2*,.,.,.,58.3*,21.9,2.8
c1cncc(Nc2nc(-c3cccnc3)cs2)c1,1.0,-71.6,-7.9,30.3,23.2,-14.4,.,.,.
COc1ccc(NC(=O)c2c(C)noc2C(C)C)cc1S(=O)(=O)N1CCCCC1,.,.,8.4,3.7,4.8,-13.3,.,.,.
COc1ccc(NC(=O)CN(C)Cc2cccs2)cc1Cl,-15.0,-12.6,-25.2,-8.5,-41.9,-14.1,.,.,.
SMILES,KLF5 inhibitor,aSyn UTR inh,Gli-Sufu antag,697 NFkB inh,Mdm2-MdmX inh,Jurkat NFkB inh,Gli-Sufu confirm,SufuKO cytotox,Wnt3a counter
COc1ccc(N2CCN(C3CCCN(C(=O)c4ccoc4)C3)CC2)cc1 (centres undefined),-23.6,-1.1,55.0*,12.3,29.5,5.0,3.9,-5.8,6.1
COc1ccc(CCN2CC(C(=O)NCCc3ccc(C(F)(F)F)cc3)CCC2=O)cc1 (centres undefined),-21.9,14.2,51.9,-23.3,-5.3,-16.8,9.3,17.0,-53.0
COc1ccc(C=NNC(=O)c2ccccc2NS(=O)(=O)c2cccs2)cc1O,.,.,1.3,3.0,16.5,-8.0,.,.,.
O=C(NCCN1CCCC1)C(c1ccccc1)c1ccccc1,-8.8,-12.4,.,-44.1,-25.7,-29.8,.,.,.
FC(F)(F)c1ccc(N2CCN(c3cc(-c4ccccc4)nc4ncnn34)CC2)nc1,14.7,5.3,57.2*,-9.8,44.9,20.3,49.3*,9.8,-64.0
O=C(CCN1CCN(C/C=C/c2ccccc2)CC1)Nc1ccc(Cl)cc1,-39.1,18.1,54.9,16.9,5.3,-4.4,15.1,23.9,-32.0
CC1CCC(NC(=O)c2cccc(S(=O)(=O)N3CCN(c4ccccc4)CC3)c2)CC1 (centres undefined),.,-1.8,50.1,-1.9,22.7,13.3,46.9*,24.9,-30.1
Cc1nc2sc3c(c2c(=O)n1N)CCC3,-59.9,4.2,0.7,-4.4,-8.9,3.1,.,.,.
CCOc1ccc(C(=O)NCC(=O)OCC(=O)Nc2ccc(C)c(S(=O)(=O)N(C)C)c2)cc1,-17.8,10.6,-2.4,10.7,6.3,-10.1,.,.,.
O=C(NCC(c1ccco1)N1CCCC1)c1ccc(Cl)c(S(=O)(=O)N2CCc3ccccc32)c1 (centres undefined),.,.,66.7*,-15.6,45.8,47.5,59.5*,33.8*,27.6*
CCN(CC)S(=O)(=O)c1ccc(N2CCN(c3ccccc3OC)CC2)c(N)c1,-35.9,-31.7,65.5*,2.5,8.4,16.0,77.7*,27.7*,31.5*
CN1/C(=C\C(=O)c2cncc(Br)c2)C(C)(C)c2ccccc21,-32.1,0.9,65.9*,-46.0,28.1,10.4,69.5*,36.7*,15.0
COC(=O)c1cccc(NC(=O)Nc2ccc(Cl)cc2)c1,-36.5,-25.8,-125.5,-69.7,18.1,-1.8,.,.,.
Cc1c(C)n(CCCN(C)C)c2ncnc(NC3CCCCC3)c12,-27.3,-35.6,38.8,-9.7,17.8,-16.0,.,.,.
C/C(N)=C(/C#N)C(=O)COC(=O)c1ccncc1,4.0,10.8,95.1*,-0.3,35.9,-8.6,8.1,21.6,-3.7
